In PubChem BioAssay (EPA / NIEHS):
Results filed as inconclusive are left out. The source made the active and inactive calls. The calls were made as follows, unless noted: active = hit-call score of the fitted dose curve at least 0.9, where 1 is the maximum; inactive = score below 0.9.

Experiments:
[1] = CCTE_Shafer_MEA_dev_LDH: CCTE's Lactate Dehydrogenase Assay for Cytotoxicity in the Neural Network Formation Assay, Shafer Lab (AID 2284068; active = hit-call score of the fitted dose curve at least 0.9, where 1 is the maximum;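 also: exposure for twelve days from plating with re-dosing on DIV 5 and 9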)
Procedure, shortened: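 Developing rat cortical networks on MEA plates are exposed to compound for 12 days from plating. LDH activity is measured spectrophotometrically, with DMSO as baseline.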

[2] = UKN5_HCS_SBAD2_neurite_outgrowth: University of Konstanz (UKN) Leist Lab Neurite Outgrowth Assay in human iPSC-derived immature Dorsal Root Ganglia Neurons (UKN5) (AID 2284070); settings: actives raise or lower the signal
Procedure, shortened: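 Human iPSC-derived immature DRG neurons (SBAD2) on Matrigel with CHIR99021 (1.5 uM), SU5402 (5 uM), DAPT (5 uM); compounds added 1 h post-seeding for 24 h. Calcein-AM neurite area imaged; bidirectional fit vs DMSO.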

[3] = CCTE_Shafer_MEA_dev_mutual_information_norm: CCTE's Neural Network Formation Assay for Mutual Information Normalization, Shafer Lab (AID 2284091)
Procedure, shortened: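 Rat cortical cultures, 48-well MEA, continuous exposure DIV 0–12 with full media/compound change DIV 5 and 9. Readout: inter-electrode mutual information, AxIS adaptive spike detection; AUC across DIV 5/7/9/12 recordings; DMSO baseline, negative fitting direction.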

[4] = CCTE_Shafer_MEA_dev_correlation_coefficient_mean: CCTE's Neural Network Formation Assay for Mean Correlation Coefficient, Shafer Lab (AID 2284093);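 also: well mean pairwise spike train correlation integrated as AUC over recording days 5 to 12; potency fitted for loss of correlation relative to DMSO vehicle wells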
Procedure, shortened: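 Extracellular firing from rat cortical networks on 48-well MEAs, DMSO-referenced, negative fitting direction. Compound present from plating to DIV12; mean pairwise correlation per well integrated over DIV5–12 recordings by trapezoidal AUC.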

[5] = UKN2_HCS_IMR90_neural_migration: University of Konstanz (UKN) Leist Lab Neural Crest Cell Migration Assay in human induced IMR90 Pluripotent Stem Cells (UKN2) (AID 2284204); settings: actives raise or lower the signal
Procedure, shortened: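 iPSC-derived IMR90 neural crest cells on PLO/laminin/fibronectin were seeded around silicone stoppers; after stopper removal, migration in N2-S medium with EGF and FGF ran 24 h before 24 h chemical exposure. Calcein-AM/Hoechst high-content imaging; bidirectional fit versus DMSO.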

[6] = UKN4_HCS_LUHMES_neurite_outgrowth: University of Konstanz (UKN) Leist Lab Neurite Outgrowth Assay in human LUHMES cells (UKN4) (AID 2284206); settings: actives raise or lower the signal
Procedure, shortened: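 LUHMES neuronal precursors differentiated 2 days, replated without cAMP/GDNF, then exposed to chemicals for 24 h. Neurite area imaged by high-content microscopy after calcein-AM staining; Hoechst H-33342 marks viability. Bidirectional fit versus DMSO.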

[7] = IUF_NPC1b_proliferation_BrdU_72hr: Leibniz Research Institute for Environmental Medicine (IUF) 72-hour Neural Progenitor Cell Bromodeoxyuridine (BrdU) Proliferation Assay (NPC1b) (AID 2284207)
Procedure, shortened: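 hNPC spheres (primary, GW 16-19 fetal cortex), single sphere/well, EGF+FGF medium; 72 h compound, no renewal; BrdU pulse last 16 h; luminescent ELISA; activity vs DMSO baseline; growth-factor withdrawal as positive control.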

[8] = IUF_NPC1a_proliferation_area_72hr: Leibniz Research Institute for Environmental Medicine (IUF) 72-hour Neural Progenitor Cell Proliferation Area Assay (NPC1a) (AID 2284208)
Procedure, shortened: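 Measured in 3D suspension: each well held one primary hNPC sphere grown with EGF and FGF at pH 7.2-7.6. Compound stayed on for 72 h, then area was imaged; spheres lacking growth factors defined reduced proliferation.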

[9] = IUF_NPC1_viability_72hr: Viability Assessment at 72 hours in the Leibniz Research Institute for Environmental Medicine (IUF) Neural Progenitor Cell Proliferation Assay (NPC1) (AID 2284209)
Procedure, shortened: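 Human fetal-cortex neural progenitor spheres (0.25–0.35 mm, one per well) grown in EGF/FGF proliferation medium at 37C, pH 7.2-7.6, exposed 72 h without renewal; viability read as alamar blue resazurin-to-resorufin fluorescence relative to DMSO.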

[10] = UKN2_HCS_IMR90_cell_viability: Viability Assessment in the University of Konstanz (UKN) Leist Lab Neural Crest Cell Migration Assay in human induced IMR90 Pluripotent Stem Cells (UKN2) (AID 2284233);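 also: viability of neural crest cells differentiated from IMR90 iPSC measured by calcein-AM fluorescence imaging; cells exposed to compound for 24 h after a 24 h migration phase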
Procedure, shortened: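 iPSC-derived (IMR90) neural crest cells seeded around silicone stoppers on PLO/laminin/fibronectin; after 24 h migration in N2-S with EGF/FGF, chemical added for 24 h. Calcein-AM/Hoechst stained 30 min, high-content imaged; bidirectional fit versus DMSO.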

[11] = IUF_NPC2c_oligodendrocyte_migration_120hr: Leibniz Research Institute for Environmental Medicine (IUF) 120-hour Neural Progenitor Cell Migration Assay for Oligodendrocyte Migration (NPC2c) (AID 2284297);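 also: O4-positive oligodendrocyte migration distance divided by radial glia migration distance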
Procedure, shortened: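 Using fetal brain neural progenitor spheres differentiating in N2 medium at 37C, compounds were present for 120 h. Oligodendrocyte migration distance, normalized to radial glia migration, was measured from imaged O4 staining.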

[12] = IUF_NPC2a_radial_glia_migration_120hr: Leibniz Research Institute for Environmental Medicine (IUF) 120-hour Neural Progenitor Cell Migration Assay for Radial Glia Migration (NPC2a) (AID 2284298)
Procedure, shortened: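 Exposure of 0.3 mm primary hNPC spheres runs day 0 to 120 h with a half-volume medium change at day 3. Fixed cells get Hoechst staining; high-content analysis of nuclear positions yields radial glia migration distance per well, compared against DMSO controls.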

[13] = IUF_NPC2a_radial_glia_migration_72hr: Leibniz Research Institute for Environmental Medicine (IUF) 72-hour Neural Progenitor Cell Migration Assay for Radial Glia Migration (NPC2a) (AID 2284299)
Procedure, shortened: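 Human fetal cortex (GW 16-19) neural progenitor spheres, 0.3 mm, plated on poly-D-lysine/laminin in N2 differentiation medium with compound from day 0. Radial glia migration distance (um, sphere core edge to migration edge) measured manually in four directions on 72 h brightfield images; well mean used.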

[14] = IUF_NPC2b_neuronal_migration_120hr: Leibniz Research Institute for Environmental Medicine (IUF) 120-hour Neural Progenitor Cell Migration Assay for Neuron Migration (NPC2b) (AID 2284300)
Procedure, shortened: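 Fetal human NPC spheres migrate on PDL/laminin during 120 h compound treatment; neuronal migration distance, glia-normalized, scored versus DMSO control.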

[15] = IUF_NPC3_neuronal_differentiation_120hr: Leibniz Research Institute for Environmental Medicine (IUF) 120-hour Neuronal Differentiation Assay (NPC3) (AID 2284301)
Procedure, shortened: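 Primary human fetal neural progenitor spheres (GW 16-19, 0.3 mm) plated on poly-D-lysine/laminin in N2 medium, exposed from day 0 for 120 h with half-medium refresh at day 3. TUBB3+ cells as percent of Hoechst nuclei in migration area; DMSO baseline.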

[16] = IUF_NPC4_neurite_length_120hr: Leibniz Research Institute for Environmental Medicine (IUF) 120-hour Neuronal Morphology Assay for Neurite Length (NPC4) (AID 2284302)
Procedure, shortened: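 Human fetal cortex (GW 16-19) neural progenitor spheres, 0.3 mm, were plated on poly-D-lysine/laminin in N2 differentiation medium and exposed from day 0 for 120 h, half-feeding at day 3. Mean TUBB3+ neurite length (µm) came from skeletonized images, relative to DMSO.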

[17] = IUF_NPC5_oligodendrocyte_differentiation_120hr: Leibniz Research Institute for Environmental Medicine (IUF) 120-hour Oligodendrocyte Differentiation Assay (NPC5) (AID 2284304; active = hit-call score of the fitted dose curve at least 0.9, where 1 is the maximum;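 also: primary human fetal neural progenitor spheres plated to migrate and differentiate; share of O4-positive cells among Hoechst nuclei found by CNN image analysis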)
Procedure, shortened: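 After plating on poly-D-lysine/laminin, fetal-derived hNPC spheres differentiated for 120 h at 37C in compound-containing N2 medium, refreshed by half on day 3. O4 immunostaining over Hoechst nuclei in the migration zone gave oligodendrocyte percentage relative to DMSO.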

[18] = IUF_NPC4_neurite_area_120hr: Leibniz Research Institute for Environmental Medicine (IUF) 120-hour Neuronal Morphology Assay for Neurite Area (NPC4) (AID 2284305; active = hit-call score of the fitted dose curve at least 0.9, where 1 is the maximum)
Procedure, shortened: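 Human fetal cortex-derived neural progenitor spheres (0.3 mm, GW 16-19) plated on poly-D-lysine/laminin in N2 differentiation medium and exposed from day 0 for 120 h across 7 concentrations plus solvent control. Neurite area is mean pixel area per TUBB3-positive neuron via skeletonization, analysed relative to DMSO.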

[19] = IUF_NPC2-5_cytotoxicity_120hr: Cytotoxicity Assessment at 120 hours in the Leibniz Research Institute for Environmental Medicine (IUF) Neural Progenitor Cell Migration and Differentiation Assay (NPC2-5) (AID 2284307; active = hit-call score of the fitted dose curve at least 0.9, where 1 is the maximum)
Procedure, shortened: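 Membrane-integrity loss is quantified by LDH in supernatant after five days of exposure of migrating, differentiating human fetal NPC spheres; seven serially diluted concentrations are tested with DMSO kept at or below 0.1%.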

[20] = IUF_NPC2-5_cell_number_120hr: Cell Number Assessment at 120 hours in the Leibniz Research Institute for Environmental Medicine (IUF) Neural Progenitor Cell Migration and Differentiation Assay (NPC2-5) (AID 2284308);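 also: count of Hoechst-stained nuclei in migration zone around plated human neural progenitor spheres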
Procedure, shortened: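 Seven-point serial dilutions plus solvent control were applied to plated 0.3 mm hNPC spheres at differentiation start, with medium half-replaced at day 3. Nuclei positive for Hoechst in the migration zone were enumerated at 120 h.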

[21] = IUF_NPC2-5_viability_120hr: Viability Assessment at 120 hours in the Leibniz Research Institute for Environmental Medicine (IUF) Neural Progenitor Cell Migration and Differentiation Assay (NPC2-5) (AID 2284312)
Procedure, shortened: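 Human fetal (GW 16-19) neural progenitor spheres of 0.3 mm were plated on poly-D-lysine/laminin in N2 differentiation medium and exposed from day 0 for 120 h, with half-medium refresh at day 3. Viability was read as alamar blue resazurin-to-resorufin fluorescence against DMSO.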

[22] = IUF_NPC1_cytotoxicity_72hr: Cytotoxicity Assessment at 72 hours in the Leibniz Research Institute for Environmental Medicine (IUF) Neural Progenitor Cell Proliferation Assay (NPC1) (AID 2284332; active = hit-call score of the fitted dose curve at least 0.9, where 1 is the maximum;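 also: rising LDH signal means more cytotoxicity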)
Procedure, shortened: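 Single human fetal cortex neural progenitor spheres (GW 16-19, 0.25-0.35 mm) in EGF/FGF proliferation medium were exposed to compound for 72 h at 37C without renewal. Medium LDH release was read as resorufin fluorescence and fitted as gain-of-signal.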

Measured: AC50

Brc1ccc(Oc2cc(Br)c(Br)cc2Br)c(Br)c1
inactive: [2] | [3] | [5] | [7] | [8] | [9] | [10] | [11] | [12] | [13] | [14] | [15] | [16] | [17] | [18] | [19] | [20] | [21] | [22]
active: [1] 11.9 µM | [4] 10 µM | [6] 13.4 µM
